Assay outcomes from PubChem BioAssay.
Only some compounds are listed: those with a hit (about 11% of all), similar ones and a draw of the others.
L3MBTL1 inh – qHTS Assay for the Inhibitors of L3MBTL1; Lethal(3)malignant brain tumor-like protein 1 (Homo sapiens), Q9Y468; AlphaScreen L3MBTL1–H3K9me1 peptide binding; Potency, µM (top dose mostly 57.1 µM), usual class: inhibitors; 0.66% of 230,000 active; AID 485360, 2010; also: nearly all actives have a fitted effect of over 60% in size
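AlphaScreen assay: L3MBTL1 (50 nM final) was preincubated 30 min at room temperature with biotinylated H3(1-15)K9me1 peptide (75 nM final), then 30 min with library compounds; streptavidin donor and nickel chelate acceptor beads (10 ug/mL final) added, 30 min dark.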
BAZ2B inh – qHTS Assay for Inhibitors of BAZ2B; Potency, µM (titrated, usually from 114 µM), usual class: inhibitors; 4.4% of 360,000 active; AID 504333, 2011; AlphaScreen BAZ2B-H3K14Ac peptide displacement; also: nearly all actives have a fitted effect of over 60% in size
Target sequence (Q9UIF8 whole entry, looked up): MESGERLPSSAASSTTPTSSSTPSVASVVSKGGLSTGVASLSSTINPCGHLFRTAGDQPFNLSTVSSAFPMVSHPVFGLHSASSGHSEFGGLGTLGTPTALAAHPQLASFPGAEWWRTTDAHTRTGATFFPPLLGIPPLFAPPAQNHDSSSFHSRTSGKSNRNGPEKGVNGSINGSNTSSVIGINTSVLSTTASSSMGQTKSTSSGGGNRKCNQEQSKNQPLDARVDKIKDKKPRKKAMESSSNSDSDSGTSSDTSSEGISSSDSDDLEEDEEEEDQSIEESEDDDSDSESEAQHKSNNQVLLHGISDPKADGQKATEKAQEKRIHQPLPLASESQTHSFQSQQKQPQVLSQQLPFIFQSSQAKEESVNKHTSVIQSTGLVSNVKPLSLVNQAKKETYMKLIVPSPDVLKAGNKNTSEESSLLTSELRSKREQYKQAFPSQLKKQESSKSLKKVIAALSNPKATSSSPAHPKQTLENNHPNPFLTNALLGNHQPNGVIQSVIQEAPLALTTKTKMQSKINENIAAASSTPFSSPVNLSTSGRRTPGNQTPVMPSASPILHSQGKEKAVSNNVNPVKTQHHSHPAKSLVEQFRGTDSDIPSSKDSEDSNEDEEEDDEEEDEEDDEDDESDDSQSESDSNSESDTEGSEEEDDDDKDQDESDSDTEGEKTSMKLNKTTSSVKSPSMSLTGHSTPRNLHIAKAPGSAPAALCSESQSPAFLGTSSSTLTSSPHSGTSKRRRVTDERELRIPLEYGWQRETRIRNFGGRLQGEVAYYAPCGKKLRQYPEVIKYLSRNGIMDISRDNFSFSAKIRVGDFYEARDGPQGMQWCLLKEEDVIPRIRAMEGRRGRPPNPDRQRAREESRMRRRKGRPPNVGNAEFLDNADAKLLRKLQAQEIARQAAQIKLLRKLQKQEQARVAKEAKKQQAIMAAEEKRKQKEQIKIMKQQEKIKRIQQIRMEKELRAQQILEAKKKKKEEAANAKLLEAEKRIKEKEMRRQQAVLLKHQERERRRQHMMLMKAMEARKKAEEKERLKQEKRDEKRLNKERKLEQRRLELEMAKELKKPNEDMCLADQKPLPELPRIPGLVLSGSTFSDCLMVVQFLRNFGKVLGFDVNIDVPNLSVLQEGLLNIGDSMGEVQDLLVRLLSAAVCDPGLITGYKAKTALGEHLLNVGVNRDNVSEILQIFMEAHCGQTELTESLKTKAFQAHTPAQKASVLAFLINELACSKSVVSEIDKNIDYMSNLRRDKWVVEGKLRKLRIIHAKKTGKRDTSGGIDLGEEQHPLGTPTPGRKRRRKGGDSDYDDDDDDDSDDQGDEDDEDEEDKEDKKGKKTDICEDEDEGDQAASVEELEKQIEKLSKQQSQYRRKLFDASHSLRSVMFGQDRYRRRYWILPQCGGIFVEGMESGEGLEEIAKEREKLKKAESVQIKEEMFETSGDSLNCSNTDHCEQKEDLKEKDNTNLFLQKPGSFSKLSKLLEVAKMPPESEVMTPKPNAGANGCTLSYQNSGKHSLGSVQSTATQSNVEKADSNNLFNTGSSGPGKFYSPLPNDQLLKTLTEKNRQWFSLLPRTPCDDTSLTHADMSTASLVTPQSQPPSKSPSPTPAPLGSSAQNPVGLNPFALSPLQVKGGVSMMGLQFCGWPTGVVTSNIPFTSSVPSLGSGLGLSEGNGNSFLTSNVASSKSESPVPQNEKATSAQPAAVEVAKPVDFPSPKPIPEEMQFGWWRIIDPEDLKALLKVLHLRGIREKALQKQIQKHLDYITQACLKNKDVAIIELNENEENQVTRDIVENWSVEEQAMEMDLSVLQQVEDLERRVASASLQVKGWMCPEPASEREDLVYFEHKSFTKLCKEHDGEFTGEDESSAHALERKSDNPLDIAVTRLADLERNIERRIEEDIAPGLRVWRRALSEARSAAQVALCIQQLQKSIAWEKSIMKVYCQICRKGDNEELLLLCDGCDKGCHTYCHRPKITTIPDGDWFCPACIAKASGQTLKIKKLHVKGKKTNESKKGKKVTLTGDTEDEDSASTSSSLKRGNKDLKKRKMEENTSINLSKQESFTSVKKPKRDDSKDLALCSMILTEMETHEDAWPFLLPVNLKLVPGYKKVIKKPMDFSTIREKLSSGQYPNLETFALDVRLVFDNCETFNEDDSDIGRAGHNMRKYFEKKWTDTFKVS
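AlphaScreen displacement: compounds (up to 110uM) incubated 30 min at room temperature with a preformed 50 nM BAZ2B/50 nM biotinylated H3K14Ac peptide complex in PBS pH 7.4 with Tween-20. Donor and acceptor beads at 10 ug/mL final added, 20 min light-protected before reading.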
HP1b chromo inh – HTS for Inhibitors of HP1-beta Chromodomain Interactions with Methylated Histone Tails | AlphaScreen HP1-beta / biotin-H3K9me3 peptide binding | Potency, µM (top dose mostly 114 µM), actives largely listed as inhibitors | 0.56% of 390,000 active | AID 540317, 2011; also: nearly all actives have a fitted effect of over 70% in size
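Compound inhibition of the preformed complex between 50 nM HP1-beta and 50 nM biotinylated H3K9me3 peptide was read by AlphaScreen. Buffer was PBS pH 7.4 with 0.01% Tween-20. Incubations ran 30 min at room temperature, with 10 ug/mL donor/acceptor beads.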
JMJD2A Tudor inh – qHTS Assay for Inhibitors of JMJD2A-Tudor Domain; 4.4% of 390,000 active; Potency, µM (titrated, usually from 114 µM), hits mostly inhibitors; Lysine-specific demethylase 4A (Homo sapiens), O75164; AlphaScreen JMJD2A-Tudor / H3K4me3 peptide binding; also: nearly all actives have a fitted effect of over 50% in size
G9a inh – qHTS Assay for Inhibitors of Histone Lysine Methyltransferase G9a; Histone-lysine N-methyltransferase EHMT2 (Homo sapiens), Q96KQ7; Potency, µM (titrated, usually from 102 µM), usual class: inhibitors; 8.8% of 350,000 active; G9a H3K9 monomethylation, AlphaScreen, 2 h; also: nearly all actives have a fitted effect of over 75% in size
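Quantitative HTS format: methyltransferase activity on a biotin-tagged H3K9 peptide is measured by AlphaScreen, using a rabbit anti-monomethyl-H3K9 antibody with streptavidin donor and anti-IgG acceptor beads. Final levels are 20 nM enzyme, 500 nM peptide, 20 uM SAM; 2 h RT.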
A number is an active result; 0 = inactive; ? = inconclusive; - = no result given; [ ] = another dose, or the depositor's remark. Calls follow the shape of the dose curve; as a rule, active = well fitted inhibition curve with a large enough effect; inconclusive = small, poorly fitted or top-dose-only effect; inactive = no such curve, though single readings can be large or run the other way.

SMILES | L3MBTL1 inh | BAZ2B inh | HP1b chromo inh | JMJD2A Tudor inh | G9a inh
O=C(Nc1ccc2c(c1)OCO2)C1CC(=O)N(c2ccc3c(c2)OCCO3)C1 (centres undefined) | - | ? | 0 | 0 | 0
Cc1c(CN2CCN(CC(C)(C)C)C(CCO)C2)[nH]c2ccccc12 (centres undefined) | 0 | 0 | 0 | 0 | 70.8µM
CCC1CCc2c(c3ccccc3[nH]c2=O)O1 (centres undefined) | 0 | 0 | 0 | 0 | 0
COc1ccc(-c2ocnc2C(=O)N2CCN(C(=O)C(c3ccccc3)c3ccccc3)CC2)cc1 | - | 0 | 0 | 0 | 50.1µM
Cn1c(Cc2ccccc2)nnc1SCC(=O)Nc1ccccc1 | 0 | 0 | 0 | 0 | 0
COc1ccc(/C=C/C(=O)Nc2ccccc2)cc1OC | 0 | 0 | 0 | 0 | 0
CC(C)=CC(=O)OCc1csc(CC(=O)Nc2ccccc2C)n1 | - | 0 | 0 | 0 | 0
CNC(=O)c1ccc(Nc2nc(-c3ccccc3)nc3ccccc23)cc1 | - | 0 | 0 | 0 | 50µM
COCCCn1c(=S)[nH]c2sc3c(c2c1=O)CCCS3 | 0 | ? | 0 | 0 | 4.47µM
c1ccc(Nc2nc(-c3ccccc3)nc3ccccc23)cc1 | 0[2.29 µM] | 0 | 0 | 0 | 0[0.501 µM]
CCCN1CNc2c(c(=O)[nH]c(=S)n2CCc2c(Cl)cccc2Cl)C1 | - | - | 0 | 0 | -
CC(=O)N1CCN(c2ccc(NCc3ccccc3)cc2)CC1 | 0 | ? | 0 | ? | 14µM
CCOC(=O)N1CCN(c2c(Nc3ccc4c(c3)OCCO4)c(=O)c2=O)CC1 | - | 0 | 0 | 0 | ?
CCCS(=O)(=O)N1CC(=O)N(c2cc(C)cc(C)c2)C(C)(C(=O)NC2CCCCCC2)C1 (centres undefined) | - | 0 | 0 | 0 | 0
Cc1cccn2c(=O)c3cc(C(=O)NC4CCCCC4)c(=N)n(Cc4ccccc4)c3nc12 | - | 25µM | 0 | 0 | 10µM
O=C(CN1CCC(Cc2ccccc2)CC1)N1CCc2ccccc2C1 | 0 | 50.1µM | ? | ? | 22.4µM
O=C(CNS(=O)(=O)c1c(Cl)cccc1Cl)OCC(=O)c1ccc[nH]1 | 0 | 79µM | 0 | 0 | -
CCOc1ccccc1NC(=O)c1c(NCc2ccc(OC)c(OC)c2OC)sc2c1CCC(C)C2 (centres undefined) | - | 0 | 0 | 0 | ?
Cc1cc(C)c(NC(=O)c2cc3c(=O)n4ccccc4nc3n2C)c(C)c1 | - | 0 | 0 | 0 | 0
CCn1ccc2c(OCC(=O)Nc3ccc(C)c(Cl)c3)cccc2c1=O | - | 0 | 0 | 0 | 0
O=C(O)c1cccc(N/N=C/c2cccc3ccccc23)c1 | - | 0 | 0 | 0 | 35µM
COc1ccc(-c2n[nH]c(=S)n2-c2cc(OC)ccc2OC)cc1 | - | 0 | 0 | 10µM | 2.8µM
OCCNc1nc(-c2cccnc2)nc2ccccc12 | 0 | 0 | 0 | 0 | 0
COC(=O)/C(=C\C(=O)c1ccccc1)Nc1ccc(OC)cc1 | 0 | 39.8µM | ? | 35.5µM | 14.1µM
O=C(CNC(=O)C(c1ccccc1)c1ccccc1)OCC(=O)c1ccc2ccccc2c1 | - | - | 0 | 0 | -
SMILES | L3MBTL1 inh | BAZ2B inh | HP1b chromo inh | JMJD2A Tudor inh | G9a inh
N#Cc1c(NC(=O)c2ccc(Cn3cc(Br)cn3)o2)sc2c1CCCCCC2 | 0 | 0 | 0 | 0 | 11µM
Cc1ccc(S(=O)(=O)N/N=C/c2ccccc2F)cc1[N+](=O)[O-] | - | ? | 0 | 0 | 11.2µM
CSc1ccccc1OCc1cc(C(=O)N(C)Cc2nonc2C)no1 | - | 0 | 0 | 0 | 0
Cc1ccc(S(=O)(=O)N2C(=O)[C@@H]3Cc4ccccc4CN3C2=O)cc1 | - | 0 | 0 | 7.9µM | 40µM
CN[C@@H]1[C@H](O[C@H]2[C@@H](O[C@@H]3[C@@H](O)[C@@H](O)[C@@H](N=C(N)N)[C@@H](O)[C@@H]3N=C(N)N)O[C@@H](C)[C@]2(O)CO)O[C@H](CO)[C@@H](O)[C@@H]1O | - | - | - | - | 0[21.5 µM]
CC(C)(C)c1cc[n+](/C(C(=S)Nc2ccccc2F)=C(/[O-])c2ccc3c(c2)OCCO3)cc1 | - | 35µM | 0 | ? | ?
CCOC(=O)c1[nH]c2ccccc2c1NC(=S)Nc1cccc(C)c1C | 0 | ? | 0 | ? | 45µM
CCN1C(C)=C(C)S/C1=C1\SC(=S)N(C2CCCCC2)C1=O | 0 | 0 | 0 | 0 | 0
CC(c1n[nH]c(=S)n1-c1ccccc1)N1CCCCC1 (centres undefined) | 0 | 0 | 0 | 7.08µM | 17.8µM
O=C1CCC(=O)N1OCCCOc1ccc(Br)cc1Cl | 0 | 0 | 0 | 0 | 0
COc1ccc(C(=O)NNC(=O)CSc2nc3c([nH]2)c(=O)n(C)c(=O)n3C)cc1 | 0 | 0 | 0 | 0 | 22.4µM
COc1ccc(N2CSC3=C(C#N)C(c4cccc(OC)c4OC)CC(=O)N3C2)cc1 (centres undefined) | - | ? | ? | 20µM | 2µM
Cc1cc(NC(=O)CN2CCN(c3ccccc3O)CC2)no1 | 0 | 0 | 0 | 79µM | ?
Cc1ccc(CSc2sc(C(=O)c3ccccc3)c(N)c2C#N)cc1 | - | 0 | 0 | 0 | 0
CCOC(=O)[C@H]1[C@H]2COc3ccc(OC)cc3[C@@H]2N2C(=O)c3cc(C)ccc3NC(=O)[C@@]12C | 0 | 0 | 0 | 0 | 0[2.33 µM]
Cc1ccc(C(=O)NC(=S)/C=C2\N(C)c3ccccc3C2(C)C)cc1 | ? | 13µM | 13µM | 22µM | 14µM
CCN(CC)c1ccc(-n2nc3cc(C)c(NC(=O)c4ccccc4C)cc3n2)c(C)c1 | - | 0 | 0 | 0 | 0
O=C(CSc1nnc(-c2cccnc2)s1)Nc1ccnc2ccccc12 | 0 | 0 | 0 | 0 | ?
CCN(Cc1nc(-c2ccc(OC)cc2)oc1C)S(=O)(=O)c1ccc(C)cc1 | - | ? | ? | 0 | ?
Cc1nc2ccc(C(=O)O)cc2c2c1CC(CN)O2 (centres undefined) | 0 | 0 | 0 | ? | 79µM
COc1cccc2sc(N(Cc3cccnc3)C(=O)c3ccc4c(c3)OCCO4)nc12 | - | 0 | 0 | 0 | 0
COc1ccc(N/N=C(\C#N)C(=N)SCc2ccccc2)cc1 | - | ? | 0 | 0 | 28.2µM
COCCN(C/C=C/c1ccccc1)C/C=C/c1ccccc1 | 0 | ? | ? | 1µM | 7.08µM
COC(=O)COc1ccccc1C(N)=O | - | 0 | 0 | 0 | 0
Cc1nc2sccn2c(=O)c1S(=O)(=O)Nc1cc(C(F)(F)F)ccc1Cl | - | 0 | 0 | 0 | 0
SMILES | L3MBTL1 inh | BAZ2B inh | HP1b chromo inh | JMJD2A Tudor inh | G9a inh
CCOC(=O)CCSc1nc(N2CCOCC2)c2c(c1C#N)CC(C)(C)OC2 | - | 0 | 0 | 0 | 35µM
O=C(CN1C(=O)CC(c2ccco2)Sc2ccccc21)NC1CCCCC1 (centres undefined) | 0 | 0 | 0 | 0 | ?
Cc1nn(-c2ccccc2)c(Cl)c1/C=N/NC(N)=O | - | 0 | 0 | 0 | 0
COC(=O)[C@H]1[C@H]2C[C@@H]3c4[nH]c5cc(OC)ccc5c4CCN3C[C@H]2C[C@@H](OC(=O)c2ccc(N)cc2)[C@@H]1OC | - | 40µM | 0 | ? | ?
CN(C)c1oc(-c2ccc(OCc3ccccc3)cc2)nc1C#N | ? | ? | ? | ? | 11.2µM
CC(C)(CC(=O)O)CC(=O)Nc1ccccc1Oc1ccccc1 | 0 | 0 | 0 | 0 | 0
O=C(NCCc1c[nH]c2ccccc12)c1ccc2nc[nH]c2c1 | ? | 50µM | 0 | 0 | 0
